These results are taken from PubChem BioAssay (Tox21).

Records with an inconclusive call do not appear. Where a call stands in place of a potency, no number is given. Where a structure was tested more than once in an assay, its records may differ in their call. Calls of active or inactive are those of the source. Calls follow the shape of the dose curve; as a rule, active = well fitted activation curve with a large enough effect in the repeat runs; inconclusive = weak or mixed curves; inactive = flat fitted curve, though single readings scatter. Residues, ends and D or L forms follow the SMILES beside them.
Potency is read from the fitted curve at half-maximal effect.

The test is described as follows: A CellTox Green Cytotoxicity Assay to monitor cytotoxicity in HepG2 cells - 40 hour (AID 1224879). Also: nearly all actives have a fitted effect of over 40% in size. Particulars: CellTox Green fluorescence; series mostly up to 76.8 µM. An excerpt: National Center for Advancing Translational Sciences [NCATS]
NIH Chemical Genomics Center [NCGC]
U.S. Environmental Protection Agency [EPA]
National Institutes of Environmental Health Sciences [NIEHS]
National Toxicology Program [NTP]
Cell-based models are critical for drug discovery. Determining the natural cytotoxic effects resulting from test compounds is an essential research activity. A CellTox Green Cytotoxicity Assay to monitor cytotoxicity in real time of continues cell culture during 40 hours of the compound treatment was used to screen Tox21 10K library compounds in HepG2 cells. CellTox Green Cytotoxicity Assay is a nonlytic, homogeneous, biofluorescent method to measure cytotoxicity in cell culture after experimental manipulation. The assay system uses a proprietary asymmetric cyanine dye that is excluded from viable cells but preferentially stains the dead cell's DNA. […] Viable cells produce no appreciable increases in fluorescence. Therefore, the fluorescence signal produced by the binding interaction with dead cell DNA is proportional to cytotoxicity.
The mixture of HepG2 cell suspension and reagents were dispensed at 600cells/6 ul/well in 1536-well tissue culture treated black solid bottom plates using a Multidrop dispenser. After the assay plates were incubated at a 37 C/5% CO2 incubator for 5 hours, 23 nL of compounds dissolved in DMSO, positive and negative controls was transferred to the assay plate by a pintool work station. The plates were incubated at 37 C for 40 hours. The fluorescence intensity were measured at 0h, 8h, 16h, 24h, 32h and 40h time points using ViewLux plate reader during compound treatment.
Turning to `CC(C)[C@@H]1CC[C@@H](C)C[C@H]1O`, the Potency result was “inactive”.

Regarding `Cc1cc(=O)n(-c2ccccc2)n1C`, the Potency entry is “inactive”.

Turning to `O=NO`, the Potency result is “inactive”.

Consider `O=C(O)CCCCC(=O)O`, for which the Potency entry was “inactive”.

With `CCCC(CCC)C(=O)O`, the Potency entry is “inactive”.

`Cc1ccc(O)cc1`: the Potency result is “inactive”.

For `Cc1ccccc1C(OCCN(C)C)c1ccccc1` (stereo not given), the Potency result was “inactive”.

Turning to `CC1(C)[C@@H]2CC[C@@]1(C)C(=O)C2`, the Potency entry was “inactive”.

Take `OC(Cn1cncn1)(Cn1cncn1)c1ccc(F)cc1F`: the Potency entry was “inactive”.

With `Cn1cc[nH]c1=S`, the Potency entry is “inactive”.

For `CCCCCCCCCCCCCCCC(=O)O`, the Potency entry is “inactive”.

Consider `COc1c2occc2cc2ccc(=O)oc12`, for which the Potency result was “inactive”.

Take `NC(=O)NC1NC(=O)NC1=O` (stereo not given): the Potency result is “inactive”.

For the molecule `Cc1noc(NS(=O)(=O)c2ccc(N)cc2)c1C`, the Potency entry is “inactive”.

On to `CC(O)CO` (stereo not given), for which the Potency result is “inactive”.

Regarding `O=C(O)c1[nH]n(-c2ccc(S(=O)(=O)O)cc2)c(=O)c1N=Nc1ccc(S(=O)(=O)O)cc1`, the Potency result is “inactive”.

Turning to `O=C(C1CCCCC1)N1CC(=O)N2CCc3ccccc3C2C1` (stereo not given), the Potency result was “inactive”.

For the molecule `NC(N)=NC(=O)c1nc(Cl)c(N)nc1N`, the Potency entry was “inactive”.

Take `Cn1c(=O)c2[nH]cnc2n(C)c1=O`: the Potency result is “inactive”.

In the case of `Cc1cn([C@H]2C[C@H](N=[N+]=[N-])[C@@H](CO)O2)c(=O)[nH]c1=O`, the Potency result was “inactive”.

Turning to `COC(=O)[C@H](Cc1ccccc1)NC(=O)[C@@H](N)CC(=O)O` (H-Asp-Phe-OMe), the Potency entry was “inactive”.

As for `CC(C)(Oc1ccc(C2CC2(Cl)Cl)cc1)C(=O)O` (stereo not given), the Potency entry is “inactive”.

In the case of `Nc1ccc(S(=O)(=O)c2ccc(N)cc2)cc1`, the Potency entry was “inactive”.

Consider `CCCCC1C(=O)N(c2ccccc2)N(c2ccccc2)C1=O`, for which the Potency entry is “inactive”.

Consider `C[C@]12C=CC(=O)C=C1CC[C@@H]1[C@@H]2[C@@H](O)C[C@@]2(C)[C@H]1CC[C@]2(O)C(=O)CO`, for which the Potency entry was “inactive”.

Consider `NC(=O)c1cnccn1`, for which the Potency result is “inactive”.

For the molecule `NC(=O)c1ccccc1O`, the Potency entry is “inactive”.

Regarding `CNC[C@H](O)c1cccc(O)c1`, the Potency entry is “inactive”.

Turning to `C/C=C/c1ccc(OC)cc1`, the Potency entry is “inactive”.

For `CC(=O)OCC(COC(C)=O)OC(C)=O`, the Potency entry was “inactive”.

On to `O=C(O)CCC(=O)O`, for which the Potency result was “inactive”.

Turning to `c1ccc2[nH]ccc2c1`, the Potency is 5.41 µM (active) and inactive.

Regarding `C1N2CN3CN1CN(C2)C3`, the Potency result was “inactive”.

For the molecule `O=S(=O)(O)NC1CCCCC1`, the Potency entry was “inactive”.

Take `O=c1cc[nH]c(=S)[nH]1`: the Potency result is “inactive”.

As for `O=C1CN(/N=C/c2ccc([N+](=O)[O-])o2)C(=O)N1`, the Potency result is “inactive”.

Take `CC(O)C(=O)O` (stereo not given): the Potency entry is “inactive”.

In the case of `CCCCC(CC)COC(=O)/C=C/c1ccc(OC)cc1` (stereo not given), the Potency result was “inactive”.

In the case of `O=C(c1ccccc1)c1ccccc1`, the Potency result is “inactive”.

Take `NS(=O)(=O)c1cc(C(=O)O)c(NCc2ccco2)cc1Cl`: the Potency is 19.6 µM (active) and inactive.
